Source: PubChem BioAssay AID440 (NMMLSC, 2006)
About 180 (0.75%) of roughly 24,000 compounds were called active. The sample holds actives, similar compounds and a random draw of the others, so the mix is not that of the screen. Values without a mark were called inactive. Cut-off read from the data, not from the text of the source: active = inhibition above about 30%; inconclusive = no clear call, values can overlap the other calls; inactive = below that.

target: fMet-Leu-Phe receptor (Homo sapiens) (UniProt P21462); assay: small molecules displacing FPR fluorescent ligand – cell-based, FPRL1 counter-screen, flow cytometry, primary screen (AID 440); details: FPR-expressing cells, fluorescent ligand binding, stronger effect = higher value, concentration not given here;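 note: 0% = buffer wells and 100% = receptor blocker peptide wells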
Sequence (P21462 whole entry, looked up): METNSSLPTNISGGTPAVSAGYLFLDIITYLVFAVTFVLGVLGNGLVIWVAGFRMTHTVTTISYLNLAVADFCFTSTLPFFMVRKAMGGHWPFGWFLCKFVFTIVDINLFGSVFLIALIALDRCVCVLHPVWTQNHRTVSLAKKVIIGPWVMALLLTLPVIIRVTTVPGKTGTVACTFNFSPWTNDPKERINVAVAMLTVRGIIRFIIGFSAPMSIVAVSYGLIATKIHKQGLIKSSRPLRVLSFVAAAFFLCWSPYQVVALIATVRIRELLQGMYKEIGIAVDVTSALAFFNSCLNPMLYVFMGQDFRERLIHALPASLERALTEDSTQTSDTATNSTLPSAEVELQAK

Question: `CCOC(=O)N1CCN(C(=O)c2cc3c(-c4ccc(Cl)cc4)nn(C)c3s2)CC1` was tested. Which inhibition did it give?
Answer: The inhibition was 8.5%.

Question: How did the inhibition turn out when `CCn1ncc(C2=NOC(C(=O)N3CCN(c4ccccc4)CC3)C2)c1C` (stereo not given) was run?
Answer: The inhibition was -5.6%.

Question: `Cc1ccc(C2CC(=O)NC(SCC(=O)OCc3ccccc3)=C2C#N)o1` (stereo not given) was tested. Which inhibition did it give?
Answer: Its inhibition is 0.1%.

Question: For `Cc1cc(C(=O)O)c(S(C)(=O)=O)s1`, which inhibition is on record?
Answer: Its inhibition is -3.8%.

Question: How did the inhibition turn out when `O=C(Nc1ccccc1C(F)(F)F)c1cc(-c2ccc(O)cc2)on1` was run?
Answer: The inhibition was -2.3%.

Question: For `COc1ccc(/C(O)=C2/C(=O)C(=O)N(CCCN(C)C)C2c2ccccc2)cc1OC` (stereo not given), which inhibition is on record?
Answer: The inhibition was -8.5%.

Question: `Cc1sc(NC(=O)C2C3CCC(O3)C2C(=O)O)c(C(=O)OC(C)C)c1-c1ccc(Cl)cc1` (stereo not given) was tested. Which inhibition did it give?
Answer: The inhibition was 6.3%.

Question: For `c1ccc(COc2nsnc2N2CCOCC2)cc1`, which inhibition is on record?
Answer: The inhibition was -1.9%.

Question: `COCc1cc(C)nc(SCC(=O)Nc2cccc(C)c2)c1C#N` was tested. Which inhibition did it give?
Answer: Its inhibition is -8.6%.

Question: `O=C(NCCc1ccc(Cl)cc1)C1CC(=O)N(C2CCCCC2)C1` (stereo not given) was tested. Which inhibition did it give?
Answer: The inhibition was -0.9%.

Question: With `CC1=C(C)CC2C(=O)N(c3cccc4ccccc34)C(=O)C2C1` (stereo not given) as the compound, how does the inhibition read?
Answer: Its inhibition is -2.3%.

Question: How did the inhibition turn out when `COc1ccccc1C1/C(=C(/O)c2ccc(C)cc2)C(=O)C(=O)N1Cc1ccco1` (stereo not given) was run?
Answer: Its inhibition is 4.3%.

Question: `CC(=O)c1cccc(S(=O)(=O)N2CCC(n3nnc4cc(F)ccc43)CC2)c1` was tested. Which inhibition did it give?
Answer: The inhibition was 9.5%.

Question: With `CCOC(=O)C1CCN(C(=O)CSc2cc(=O)n(C)c3ccccc23)CC1` as the compound, how does the inhibition read?
Answer: Its inhibition is -1.5%.

Question: For `CCOc1ccccc1C(=O)NCCCn1ccnc1`, which inhibition is on record?
Answer: Its inhibition is -3.4%.

Question: `O=C(CN1CCN(c2ncc(C(F)(F)F)cc2Cl)CC1)Nc1ccc2c(c1)OCO2` was tested. Which inhibition did it give?
Answer: The inhibition was -4.3%.

Question: Which inhibition does the source give for `CCCOc1ccc(C2C(C(=O)c3ccc(C)o3)=C(O)C(=O)N2CCCn2ccnc2)cc1` (stereo not given) here?
Answer: The inhibition was 52.8% (active).

Question: Which inhibition does the source give for `CCOC(=O)Cn1c2c(c(-c3ccccc3OC)cc1=O)CCCC2` here?
Answer: The inhibition was 10.1%.

Question: `CCCOc1ccc(C2c3c(oc4cc(C)c(C)cc4c3=O)C(=O)N2CCCN2CCOCC2)cc1` (stereo not given) was tested. Which inhibition did it give?
Answer: Its inhibition is 5.8%.

Question: `COc1ccc(C2CC(c3ccc(Cl)cc3Cl)Nc3nc(N)nn32)cc1OC` (stereo not given) was tested. Which inhibition did it give?
Answer: Its inhibition is 6.7%.

Question: `COc1ccc(-c2nc(CS(=O)CC(=O)NCc3cccnc3)c(C)o2)cc1OC` (stereo not given) was tested. Which inhibition did it give?
Answer: The inhibition was 7.2%.

Question: `COc1ccc(CN2C(=O)CN=C2Nc2ccc(C)cc2C)cc1` was tested. Which inhibition did it give?
Answer: The inhibition was 6.5%.

Question: For `Cc1nc(CNS(=O)(=O)c2cccnc2)cs1`, which inhibition is on record?
Answer: Its inhibition is 1.9%.

Question: How did the inhibition turn out when `COc1ccccc1N1CCN(C(=O)c2c(-c3c(Cl)cccc3Cl)noc2C)CC1` was run?
Answer: Its inhibition is 6.9%.

Question: With `CCOC(=O)c1ccc(-n2c(C)nc3c(cnn3-c3ccccc3C)c2=O)cc1` as the compound, how does the inhibition read?
Answer: The inhibition was -9.5%.

Question: How did the inhibition turn out when `CN1CCN(CCCNC(=O)c2cc3c(=O)oc4ccccc4c3s2)CC1` was run?
Answer: The inhibition was -0.9%.

Question: For `CC(=O)Nc1cc(C(=O)O)ccc1S(=O)(=O)c1ccc(Cl)cc1`, which inhibition is on record?
Answer: The inhibition was -2.3%.

Question: Which inhibition does the source give for `COCCNC(=O)Cn1cc2c(n1)CCCCC2` here?
Answer: The inhibition was -5.5%.

Question: `COC(=O)CNS(=O)(=O)c1ccc(Cc2ccc(S(=O)(=O)NCC(=O)OC)cc2)cc1` was tested. Which inhibition did it give?
Answer: Its inhibition is -3.3%.

Question: Which inhibition does the source give for `O=C(C1=C(O)C(=O)N(Cc2ccccc2)C1c1ccco1)c1ccco1` (stereo not given) here?
Answer: Its inhibition is 43.1% (active).

Question: With `O=c1c(-c2ccc3c(c2)OCCO3)c(C(F)(F)F)oc2cc(O)cc(O)c12` as the compound, how does the inhibition read?
Answer: Its inhibition is -6.7%.

Question: Which inhibition does the source give for `CC(C)OC(=O)c1cc(NC(=O)C2C3CCC(O3)C2C(=O)O)cc(C(=O)OC(C)C)c1` (stereo not given) here?
Answer: The inhibition was 39.8% (active).

Question: With `CCOc1ccc(/C(O)=C2/C(=O)C(=O)N(Cc3cccnc3)C2c2ccc(N(C)C)cc2)c(C)c1` (stereo not given) as the compound, how does the inhibition read?
Answer: The inhibition was 27.7%.

Question: How did the inhibition turn out when `CCOC(=O)c1ccc(CS(=O)c2ccc(Cl)cc2)o1` (stereo not given) was run?
Answer: The inhibition was -1.1%.

Question: With `O=c1c(-c2ccccc2)coc2c(CN3CCOCC3)c(O)ccc12` as the compound, how does the inhibition read?
Answer: The inhibition was -5.5%.

Question: `CCCS(=O)(=O)N1CCC(C(=O)NCCCN(C)Cc2ccccc2)CC1` was tested. Which inhibition did it give?
Answer: Its inhibition is -2.3%.

Question: Which inhibition does the source give for `O=C(C1=C(O)C(=O)N(c2ncccn2)C1c1cccs1)c1ccco1` (stereo not given) here?
Answer: Its inhibition is -4.1%.

Question: `CC1CCN(c2oc(-c3ccccc3F)nc2C#N)CC1` was tested. Which inhibition did it give?
Answer: The inhibition was -10.3%.

Question: `Clc1ccc(Cc2nn3c(-c4ccncc4)nnc3s2)cc1` was tested. Which inhibition did it give?
Answer: The inhibition was 46.7% (active).

Question: For `CCN1CCN(Cc2c(O)ccc3c(=O)c(-c4ccc(OC)c(OC)c4)c(C(F)(F)F)oc23)CC1`, which inhibition is on record?
Answer: Its inhibition is -8.1%.

Question: For `CCOc1cccc(/C(O)=C2/C(=O)C(=O)N(CCOC)C2c2ccncc2)c1` (stereo not given), which inhibition is on record?
Answer: Its inhibition is 4.6%.

Question: How did the inhibition turn out when `COc1cc(C2C(C(=O)Nc3ccccc3OC)=C(C)Nc3ncnn32)ccc1O` (stereo not given) was run?
Answer: Its inhibition is -6.4%.

Question: How did the inhibition turn out when `Fc1ccc2nc(Nc3nc4c(s3)CCCC4)sc2c1` was run?
Answer: The inhibition was -14.3%.

Question: Which inhibition does the source give for `O=C(O)Cc1ccc(NC(=O)C2CCCCC2C(=O)O)cc1` (stereo not given) here?
Answer: The inhibition was -9.4%.

Question: How did the inhibition turn out when `O=C(NCc1ccco1)C1CCCN(S(=O)(=O)c2cccc3nonc23)C1` (stereo not given) was run?
Answer: Its inhibition is -5.3%.

Question: With `Cc1cnc(C(=O)OCC(=O)Nc2ccc(Cl)cc2Cl)cn1` as the compound, how does the inhibition read?
Answer: Its inhibition is -2.2%.

Question: How did the inhibition turn out when `COc1ccc(CC(NC(C)=O)C(=O)NC2CCN(C(=O)Nc3ccc(C#N)cc3)CC2)cc1OC` (stereo not given) was run?
Answer: Its inhibition is 13.5%.

Question: `CCCC(=O)C1=C(N(C)c2ccccc2)CC(C)(C)C(C(=O)OC)C1=O` (stereo not given) was tested. Which inhibition did it give?
Answer: Its inhibition is 1.9%.

Question: `OCc1n[nH]c(CO)n1` was tested. Which inhibition did it give?
Answer: The inhibition was 1.3%.

Question: `CCCCOCCCNC(=O)c1ccccc1OCC` was tested. Which inhibition did it give?
Answer: Its inhibition is 1.4%.

Question: Which inhibition does the source give for `COc1cc(C2C(C(=O)Nc3ccc(F)cc3)=C(C)Nc3nc(CCCO)nn32)cc(OC)c1OC` (stereo not given) here?
Answer: The inhibition was -4.8%.

Question: Which inhibition does the source give for `Nc1ccc(-n2nncc2-c2ccco2)cc1` here?
Answer: Its inhibition is 3%.

Question: With `CCOC(=O)c1sc(=S)n2c1[nH]c(=O)c1ccc(C(=O)OC)cc12` as the compound, how does the inhibition read?
Answer: The inhibition was 35.8% (active).

Question: For `CCOC(=O)N1CCC(NC(=O)Cn2cc3c(n2)CCCCC3)CC1`, which inhibition is on record?
Answer: Its inhibition is 0%.

Question: Which inhibition does the source give for `CCOc1ccc(Cn2nnc(C(=O)Nc3ccc(OC)cc3OC)c2N)cc1` here?
Answer: Its inhibition is -3.7%.

Question: Which inhibition does the source give for `COC(=O)c1c(-c2ccc(C)cc2)csc1N` here?
Answer: The inhibition was 7%.

Question: How did the inhibition turn out when `O=C(O)CC(c1ccccc1)n1cnnn1` (stereo not given) was run?
Answer: Its inhibition is -4.6%.

Question: Which inhibition does the source give for `Cc1cccc(N2C(=O)SC(N(CC(=O)O)c3cccc(C)c3)C2=O)c1` (stereo not given) here?
Answer: Its inhibition is 76.8% (active).

Question: With `COc1ccccc1C(=O)N1CCN=C1SCc1cccnc1` as the compound, how does the inhibition read?
Answer: The inhibition was 0.1%.

Question: With `CCOC(=O)N1CCN(C(=O)C2CC(c3ccc(F)cc3)=NO2)CC1` (stereo not given) as the compound, how does the inhibition read?
Answer: The inhibition was 9.4%.
